The values below come from the supplement of paper PMC6555819.

The first assay deals with PPARg:RXRa 90nM:30nM, anti-RXR (NR concentration 90 nM, RXRa partner concentration 30 nM). Put plainly: PBM binding z-score (relative to random genomic background probes); higher = stronger binding; sequences stand for … in GC…GCGATTGACAGCGTAGAATGAAGG
Summed up:
(§1)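 Custom Agilent 4×180K protein-binding microarrays carried double-stranded probes. Their 34-nt variable regions held direct-repeat seeds, single-nucleotide variants, half-site ablations and random human genomic background sequences. Arrays were incubated 1 h with ligand-free nuclear receptor dimers in PBS pH 7.4, 2% milk, 0.02% Triton X-100, 1 mM DTT, 0.2 mg/mL BSA and 0.4 mg/ml salmon testes DNA. Antibodies against each partner (one per run) detected binding, and scanned fluorescence was regression-normalized. Binding z-scores use random background probes as reference.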
For the sequence TCATATAGGTAACAGGTGAAAGTCGGTGTGGTAA, the PBM binding z-score was 6.73.

As for AGAATGAGGTTACCAAAGATCAGGGACACGCTTG, the PBM binding z-score stood at 2.29.

CGAACTAGGTCAAGGACAGTGCATCTCCGCACGC gave a PBM binding z-score of 5.86.

CCTACTGGGCCATCTGGTCATTGATATCAACGTT came in with a PBM binding z-score of 1.69.

For CGTCCAAGGTCAAAGGAGGTCAGTGAAGACAGAT, the PBM binding z-score worked out at 4.81.

In turn, ACTAGCAGGCCAAGTTTGGGTGACTCAAACAAAG showed a PBM binding z-score of -0.213.

As for CAAACTAGGTCACCGGAAGGTCAAAATCCGCATG, the PBM binding z-score is 7.63.

For CCTGCTAGGTCAATGGTCAACTAAAGCAGCTCGC, the PBM binding z-score is 5.51.

CCAGACAGGTGAGAAGGTATCTCAGCCTCGATTA showed a PBM binding z-score of -0.148.

For TCTAGCAAGCCAGAGGGTCACTCAAGAGGTACGG, the PBM binding z-score was determined as 1.28.

CGTCCAAGGTCAGAGAGCTCAGTGAATGCCGAGT had a PBM binding z-score of 1.43.

In the case of CGTCCAAGGTCAAGGTCAGCGAAAGAGACTCGAA, the PBM binding z-score turned out to be 5.28.

Take CCTACTCGGCCATTCAGAGGTCATTGATCATATG: the PBM binding z-score stood at 1.31.

Sequence TCGAATAGGTTACCAATGGGGCATTCAGCTTTCT gave a PBM binding z-score of 2.43.

On to ATCGAGAGGTCGAAGGTGAGTATACCCACCCGAA, for which the PBM binding z-score came out at 3.84.

Sequence CCTTGCAGGCCAGGGTCACTCAAGCATTTCGCTT came in with a PBM binding z-score of 1.02.

In the case of TCGCGTAGGTTAGTCGGGGCATTCAGCCAACATA, the PBM binding z-score was determined as 0.992.

As for AGGATGAGGTTACCAAAGATCAGGGAAACGCTTG, the PBM binding z-score is 1.12.

The subject of a further assay is PPARg:RXRa DBDmut IVT, anti-RXR (DBD mutation: RXRa K156A/R161A, NR concentration 270 nM, RXRa partner concentration 90 nM). Described as above. In a few lines:
as §1
As for AATACAGGGTCATCGTAGGCCAGAGAACGCACAG, the PBM binding z-score is 3.24.

As for CCGACTGGGGCATAAGGTTACGATAAGCCAGCCC, the PBM binding z-score was 2.87.

Sequence CGTCCAAGGTCAGAGAGGTAAGTGAATGCCGAGT yielded a PBM binding z-score of 2.46.

For the sequence TCGAGTAGGTTACCAATGGGGCGTTCAGCTTTCT, the PBM binding z-score was 3.2.

Sequence CCTCCTGGGCCAAAGGTCATTGATTCCAATGCTC showed a PBM binding z-score of 1.03.

GCGACTGGGGCATCAGGAGGTTACCATAACTTAA yielded a PBM binding z-score of 3.82.

For CCTATTAGTTGACCATAAGGGCAACGGAAGCTCG, the PBM binding z-score amounted to 0.458.

CAAACTAGGTCAACGGAAGGTCAAAGTCCGCATG yielded a PBM binding z-score of 8.48.

Turning to ACTATTAGTTGAGACGCGGGCAACCGATAGGTTG, the PBM binding z-score is -0.288.

With ACTAGTTAGTCAGCTGAGGTCACACACAATTCGG, the PBM binding z-score worked out at 0.771.

As to ATCGAAAGGTCGAAGGTGAATATACCCACCCGAA, the PBM binding z-score came to 0.205.

Turning to ATATCTAGGTTAGCTGGGGTCATTCAGACTAGGC, the PBM binding z-score amounted to 6.63.

For the sequence TCTTGTAGATCAAGCAGGTTAAGAAGGCCTGAGT, the PBM binding z-score stood at 1.58.

The sequence CCAGACAGGTTAAAGGTAACTCAGTCTGGTACGC gave a PBM binding z-score of 0.728.

On to TCTTGTAGATCAAAGGTTAAGTAAGCCGAAGCCT, for which the PBM binding z-score is 2.31.

The sequence TCTGCAAGGTCAGTTGGTCAGCTAACGAGCTGCC had a PBM binding z-score of 1.67.

On to TTACCAAGGTGAAGGTCGCTGATCCCTCTGTAGA, for which the PBM binding z-score is 1.76.

For the sequence ACTTACGGGGCAACGAGGTTATAGCACGCGTATA, the PBM binding z-score was 2.66.

As for TCTGCTAGGTCAACGATGGTCAGCCAATCTGCTA, the PBM binding z-score stood at 4.18.

The sequence ATCTCTACGTAACCAAGTTCAGTGAATGCCGAAC returned a PBM binding z-score of -0.22.

On to GCTATTAGTTGAAAGGGCATCCGAATGATTCTCG, for which the PBM binding z-score amounted to 0.6.

CGAACTAGGTCGTTGACAGGACAGTGAATAGTAA registered a PBM binding z-score of 5.75.

As to TCATATAGGTAACAGGTGAAAGTCGGTGTGGTAA, the PBM binding z-score worked out at 5.02.

Regarding AGAATGAGGTTACCAAAGATCAGGGACACGCTTG, the PBM binding z-score worked out at 4.01.

As for CGAACTAGGTCAAGGACAGTGCATCTCCGCACGC, the PBM binding z-score came to 8.15.

CCTACTGGGCCATCTGGTCATTGATATCAACGTT returned a PBM binding z-score of 3.95.

Consider CGTCCAAGGTCAAAGGAGGTCAGTGAAGACAGAT, for which the PBM binding z-score came to 3.19.

ACTAGCAGGCCAAGTTTGGGTGACTCAAACAAAG had a PBM binding z-score of 0.661.

Sequence CAAACTAGGTCACCGGAAGGTCAAAATCCGCATG displayed a PBM binding z-score of 8.74.

In turn, CCTGCTAGGTCAATGGTCAACTAAAGCAGCTCGC registered a PBM binding z-score of 3.98.

On to CCAGACAGGTGAGAAGGTATCTCAGCCTCGATTA, for which the PBM binding z-score came to 0.865.

In turn, TCTAGCAAGCCAGAGGGTCACTCAAGAGGTACGG yielded a PBM binding z-score of 0.615.

The sequence CGTCCAAGGTCAGAGAGCTCAGTGAATGCCGAGT returned a PBM binding z-score of 2.67.

CGTCCAAGGTCAAGGTCAGCGAAAGAGACTCGAA yielded a PBM binding z-score of 3.83.

CCTACTCGGCCATTCAGAGGTCATTGATCATATG: the PBM binding z-score stood at 2.23.

TCGAATAGGTTACCAATGGGGCATTCAGCTTTCT registered a PBM binding z-score of 2.41.

For the sequence ATCGAGAGGTCGAAGGTGAGTATACCCACCCGAA, the PBM binding z-score was -0.545.

Sequence CCTTGCAGGCCAGGGTCACTCAAGCATTTCGCTT came in with a PBM binding z-score of 1.64.

For the sequence TCGCGTAGGTTAGTCGGGGCATTCAGCCAACATA, the PBM binding z-score worked out at 0.798.

The sequence AGGATGAGGTTACCAAAGATCAGGGAAACGCTTG came in with a PBM binding z-score of 0.68.

For another assay, the system named is PPARg:RXRa IVT, anti-PPARg (NR concentration 270 nM, RXRa partner concentration 90 nM). Described as above. In a few lines: as §1
In turn, AATACAGGGTCATCGTAGGCCAGAGAACGCACAG returned a PBM binding z-score of 4.03.

CCGACTGGGGCATAAGGTTACGATAAGCCAGCCC gave a PBM binding z-score of 3.37.

On to CGTCCAAGGTCAGAGAGGTAAGTGAATGCCGAGT, for which the PBM binding z-score turned out to be 2.1.

TCGAGTAGGTTACCAATGGGGCGTTCAGCTTTCT showed a PBM binding z-score of 2.46.

Sequence CCTCCTGGGCCAAAGGTCATTGATTCCAATGCTC returned a PBM binding z-score of 4.67.

Turning to GCGACTGGGGCATCAGGAGGTTACCATAACTTAA, the PBM binding z-score was found to be 3.59.

Take CCTATTAGTTGACCATAAGGGCAACGGAAGCTCG: the PBM binding z-score amounted to 0.449.

CAAACTAGGTCAACGGAAGGTCAAAGTCCGCATG displayed a PBM binding z-score of 8.61.

Take ACTATTAGTTGAGACGCGGGCAACCGATAGGTTG: the PBM binding z-score was -0.175.

Sequence ACTAGTTAGTCAGCTGAGGTCACACACAATTCGG showed a PBM binding z-score of 2.31.

ATCGAAAGGTCGAAGGTGAATATACCCACCCGAA registered a PBM binding z-score of 2.75.

For the sequence ATATCTAGGTTAGCTGGGGTCATTCAGACTAGGC, the PBM binding z-score worked out at 6.38.

TCTTGTAGATCAAGCAGGTTAAGAAGGCCTGAGT showed a PBM binding z-score of 0.43.

In the case of CCAGACAGGTTAAAGGTAACTCAGTCTGGTACGC, the PBM binding z-score stood at 1.86.

As to TCTTGTAGATCAAAGGTTAAGTAAGCCGAAGCCT, the PBM binding z-score is 3.98.

As to TCTGCAAGGTCAGTTGGTCAGCTAACGAGCTGCC, the PBM binding z-score is 2.69.

For TTACCAAGGTGAAGGTCGCTGATCCCTCTGTAGA, the PBM binding z-score was found to be 3.41.

Sequence ACTTACGGGGCAACGAGGTTATAGCACGCGTATA registered a PBM binding z-score of 2.16.

As for TCTGCTAGGTCAACGATGGTCAGCCAATCTGCTA, the PBM binding z-score came out at 4.29.

As for ATCTCTACGTAACCAAGTTCAGTGAATGCCGAAC, the PBM binding z-score was determined as 0.0113.

GCTATTAGTTGAAAGGGCATCCGAATGATTCTCG: the PBM binding z-score came out at 0.576.

CGAACTAGGTCGTTGACAGGACAGTGAATAGTAA returned a PBM binding z-score of 5.01.

In turn, TCATATAGGTAACAGGTGAAAGTCGGTGTGGTAA had a PBM binding z-score of 4.81.

AGAATGAGGTTACCAAAGATCAGGGACACGCTTG yielded a PBM binding z-score of 3.4.

As for CGAACTAGGTCAAGGACAGTGCATCTCCGCACGC, the PBM binding z-score is 8.09.

Consider CCTACTGGGCCATCTGGTCATTGATATCAACGTT, for which the PBM binding z-score stood at 4.15.

For CGTCCAAGGTCAAAGGAGGTCAGTGAAGACAGAT, the PBM binding z-score was 4.71.

Take ACTAGCAGGCCAAGTTTGGGTGACTCAAACAAAG: the PBM binding z-score amounted to 0.765.

For the sequence CAAACTAGGTCACCGGAAGGTCAAAATCCGCATG, the PBM binding z-score came out at 9.07.

As for CCTGCTAGGTCAATGGTCAACTAAAGCAGCTCGC, the PBM binding z-score is 4.58.

Consider CCAGACAGGTGAGAAGGTATCTCAGCCTCGATTA, for which the PBM binding z-score was determined as 0.119.

Consider TCTAGCAAGCCAGAGGGTCACTCAAGAGGTACGG, for which the PBM binding z-score is -0.0358.

In the case of CGTCCAAGGTCAGAGAGCTCAGTGAATGCCGAGT, the PBM binding z-score was 1.84.

Sequence CGTCCAAGGTCAAGGTCAGCGAAAGAGACTCGAA yielded a PBM binding z-score of 4.71.

The sequence CCTACTCGGCCATTCAGAGGTCATTGATCATATG registered a PBM binding z-score of 1.88.

TCGAATAGGTTACCAATGGGGCATTCAGCTTTCT had a PBM binding z-score of 1.12.

In turn, ATCGAGAGGTCGAAGGTGAGTATACCCACCCGAA had a PBM binding z-score of 1.62.

For CCTTGCAGGCCAGGGTCACTCAAGCATTTCGCTT, the PBM binding z-score was determined as 1.87.

Consider TCGCGTAGGTTAGTCGGGGCATTCAGCCAACATA, for which the PBM binding z-score worked out at 0.382.

AGGATGAGGTTACCAAAGATCAGGGAAACGCTTG: the PBM binding z-score turned out to be 1.09.
